Drawing on PubChem BioAssay AID624335 (National Center for Advancing Translational Sciences (NCATS), 2012), this text covers Potency for 40 compounds.

Active and inactive are the calls of the source. The call rests on the fitted dose curve; in most records, active means well fitted curve in the direction sought with a large enough effect; inactive means flat fitted curve, though single readings scatter.

The nature of this assay: Quantitative high throughput screen for delayed death inhibitors of the malarial parasite plastid: Hit Validation with 3D7 at 96 hr using Flow Cytometry. Particulars: P. falciparum 3D7 in erythrocytes, SYBR/MitoTracker flow cytometry. The text has this: The goal of this screen is to discover new antimalarial compounds that act by inhibiting the development of the apicoplast organelle in the malarial parasite Plasmodium falciparum. Some antibiotics, such as azithromycin and tetracycline, are known to interfere with the apicoplast translational machinery, and have a potent antimalarial effect. […] We developed a cell-based quantitative high throughput screen that leverages this "delayed death" phenotype to enrich for compounds that target the apicoplast. To detect small molecules that cause the delayed death phenotype, erythrocytes infected with firefly luciferase-expressing parasites were incubated with compounds for either one or two generations, corresponding to 48 and 96 hours, respectively. Growth inhibition was detected by a decrease in luciferase activity. Compounds that inhibited parasite growth in the second generation at least five-fold more potently than in the first generation were defined as delayed death inducing. These compounds were selected for confirmatory screening using a flow cytometry based assay. This hit validation assay used the 3D7 cell line and measured at 96 hours. NIH Molecular Libraries Probe Production Network [MLPCN] NIH Chemical Genomics Center [NCGC] MLPCN Grant: R21 NS059500 Assay Provider: David Fidock and Eric Ekland, Columbia University
Test compounds were diluted in 20 microliters of complete media (RPMI 1640 with 0.5% w/v Albumax (GIBCO), 24 mM sodium bicarbonate (Sigma) and 10 ug/mL gentamycin (Gibco)) in clear 384-well plates (Greiner). All liquid handling was conducted using a Bio Tek Precision 2000 pipetting system. Twenty microliters of infected erythrocytes, 0.2% parasitemia (for 48 hour time points) or 0.1% parasitemia (for 96 hour time points) were added to the compound dilutions (1% hematocrit, final concentration; 40 microliters, total culture volume). The assay plates were incubated for 48 hours, or 96 hours, at 37 masculine C in a humidified chamber (Billups- Rothenberg, Del Mar, CA, USA), gassed with 5%CO2/5%O2/ 90%N2. After two generations (96hours), 5 microliters of culture were harvested and transferred to a second 384 well plate for fluorescent staining. Samples were stained with 30 microliters of 2 x SYBR Green I (Invitrogen) and 150nM MitoTracker Deep Red (Invitrogen) diluted in 0.9% NaCl, 0.2% dextrose (Baxter) supplemented with 2.5% Fetal Calf Serum (Gibco) (saline/FCS). Mature erythrocytes lack nuclei and mitochondria, therefore only parasitized erythrocytes retain the SYBR Green I and MitoTracker Deep Red. After 30 minutes at 37 masculine C, the stained cells were diluted in an additional 60 microliters of saline/FCS. The samples were harvested directly from the 384 well plate using a Hypercyt High Capacity Flow Platform (Intellicyt) paired with a C6 Flow Cytometer (Accuri). The flow cytometry files were analyzed using FlowJo software (FlowJo).
(In general: Flow cytometry measures light scatter and fluorescence of single cells or particles in a stream.)
Turning to `COc1ccc(CNC(=O)C2CCC(CNS(=O)(=O)c3cccc4cccnc34)CC2)cc1` (stereo not given), the Potency was 16.5 µM (active). The value for `Clc1ccc(-c2c[n+](Cc3ccc(Cl)cc3Cl)c3n2CCCCC3)cc1` was 0.366 µM (active); that for `CCCc1cc(=O)oc2cc(OC(C)C(=O)NCc3ccccn3)c(Cl)cc12` (stereo not given) was 3.22 µM (active); that for `CCN(CC)C(=O)COc1coc(CN2CCN(c3cccc(Cl)c3)CC2)cc1=O` was 17.2 µM (active). The value for `CCCc1c(CC)c(=N)c2ccccc2n1C` was 0.198 µM (active). The value for `CC1=Nc2cc(C(=O)N3CCCC3)ccc2Sc2ccc(C)cc21` was 18 µM (active). With `CC(=O)NC[C@@H]1CN(c2ccc(N3CCOCC3)c(F)c2)C(=O)O1`, the Potency was 22.2 µM (active). In the case of `CO[C@@H]1[C@@H](OC2OC(C)C(OC3CC(C)(O)C(OC(=O)CC(C)C)C(C)O3)C(N(C)C)C2O)[C@@H](CC=O)C[C@@H](C)C(=O)/C=C\C2O[C@H]2C[C@@H](C)OC(=O)C[C@H]1OC(C)=O` (stereo not given in full) it was 0.178 µM (active); in that of `CCOc1ccc(S(=O)(=O)Nc2cc(S(=O)(=O)N(CC)CC)ccc2N2CCCC2)cc1`, 6.38 µM (active); in that of `CCCCN(CCCNC(=O)c1ccc(CS(=O)(=O)c2ccc(OC)cc2)o1)Cc1ccccc1`, 4.01 µM (active). The value for `COc1ccc(C(=O)N2CCN(S(=O)(=O)c3ccc(C)cc3C)CC2)cc1OC` was 45.8 µM (active); that for `O=C(c1ccc([N+](=O)[O-])cc1)n1nc(-c2ccccc2)nc1NCc1ccc(F)cc1` was 19.3 µM (active). Consider `CCOC(=O)c1ccc2c(c1)n(CC)c(/C=C/N(C)c1ccccc1)[n+]2CC`, for which the Potency was 0.209 µM (active).

Turning to `CCOc1ccc(NC(=O)C[n+]2ccc(N(C)C)cc2)cc1`, the Potency is 0.135 µM (active). In the case of `O=C(NCc1cccnc1)c1ccc(NS(=O)(=O)c2ccccc2)cc1` it was 21.4 µM (active); in that of `Cc1ccc(-n2c(-c3ccc(Cl)cc3)c[n+]3c2CCC3)cc1`, 0.15 µM (active); in that of `CN(C)c1ccc(CN(C(=O)c2ccccc2Br)C2CCS(=O)(=O)C2)cc1` (stereo not given), 18.2 µM (active). Regarding `CCCCN(CCCNC(=O)C1CCN(C(=O)c2cc3sccc3n2C)CC1)Cc1ccccc1`, the Potency is 0.617 µM (active).

Take `Cc1c(F)c(N2CCNC(C)C2)cc2c1c(=O)c(C(=O)O)cn2C1CC1` (stereo not given): the Potency was 0.651 µM (active).

`COc1ccc(Nc2nnc(-c3ccc(C)cc3)c3ccccc23)cc1C(=O)N1CCCCC1`: the Potency was 20 µM (active). In the case of `Cc1sc2nc[nH]c(=O)c2c1-c1ccc(Cl)cc1` it was 13.8 µM (active). Take `COc1cc(C(C)=O)ccc1OCC(O)CN1CCN(c2cc(C)cc(C)c2)CC1` (stereo not given): the Potency is 13.9 µM (active).

Regarding `COc1ccccc1N1CCN(CCC(=O)Nc2ccc(F)cc2)CC1`, the Potency is 15.7 µM (active).

Regarding `Cc1ccc(CN2CCC(n3nccc3NC(=O)c3ccccc3C)CC2)o1`, the Potency was 20.7 µM (active). The value for `CC(C)C(=O)NCCSc1c[nH]c2ccccc12` was 16.6 µM (active); that for `COc1cccc(CN2CCN(c3nc4nonc4nc3N3CCCCC3)CC2=O)c1` was 1 µM (active); that for `CCCCOc1ccc(N2C(N)=NC(N)=NC23CCCCC3)cc1` was 15.8 µM (active). The value for `COCCNC(=O)c1cccc(OC2CCN(Cc3cccc(SC)c3)CC2)c1` was 5.37 µM (active). `O=C(CNC(=O)C1CCCCC1)OC(C(=O)c1ccccc1)c1ccccc1` (stereo not given): the Potency is 31.7 µM (active).

As for `Brc1cccc(OCCCCN2CCCCC2)c1`, the Potency was 22.7 µM (active). In the case of `N#Cc1cccc(NC(=O)Cn2c3[n+](c4ccc(C(F)(F)F)cc42)CCCCC3)c1`, the Potency was 0.96 µM (active). Regarding `O=C(CSc1ccc(-c2cccnc2)nn1)Nc1ccccc1C(F)(F)F`, the Potency was 4.65 µM (active).

For the compound `COc1ccc2c(ccc[n+]2CC(=O)c2ccccc2)c1`, the Potency was 2.22 µM (active). The value for `CCOc1ccc(C(=O)Nc2ccc(N3CCN(C)CC3)cc2)cc1` was 16.5 µM (active); that for `O=C(Nc1ccccc1N1CCOCC1)c1cccc(S(=O)(=O)N2CCOCC2)c1` was 11 µM (active); that for `CN(C)S(=O)(=O)c1cc(NC(=O)C2=COCCO2)ccc1Cl` was 15.9 µM (active). For `COc1ccc(NC(=S)N2CCC(Cc3ccccc3)CC2)cc1OC`, the Potency is 26.6 µM (active).

As for `CCC(=O)OC1C(N(C)C)CC(C)O[C@H]1O[C@H]1[C@H](C)[C@@H](O[C@H]2CC(OC)[C@@H](O)C(C)O2)[C@H](C)C(=O)O[C@@H](CC)[C@](C)(O)[C@@H](O)[C@H](C)C(=O)[C@@H](C)C[C@]1(C)O` (stereo not given in full), the Potency is 11.4 µM (active). With `COc1ccc2cc3cc(C(=O)Nc4ccc5c(c4)OCO5)oc3nc2c1`, the Potency was 11.9 µM (active). For the compound `c1csc(CNc2ncnc3nc[nH]c23)c1`, the Potency is 23.4 µM (active).
